Data published in the supplement of paper PMC11732987, “Enantioselective OTUD7B fragment discovery through chemoproteomics screening and high-throughput optimisation” (Communications Chemistry, 2025).

Assays:
Test in all cases: log2 ratio of Biotin-Ahx-Ub-VS probe labelling (fragment/DMSO); higher = less target engagement (more negative = stronger competition), active = hit call of the paper (q ≤ 0.05, log2 ratio ≤ -1)
Settings in all cases: compound concentration: 200 uM; treatment time: 3 h
[1] = target: T1, USP19 (UniProt O94966)
T1 sequence (whole entry): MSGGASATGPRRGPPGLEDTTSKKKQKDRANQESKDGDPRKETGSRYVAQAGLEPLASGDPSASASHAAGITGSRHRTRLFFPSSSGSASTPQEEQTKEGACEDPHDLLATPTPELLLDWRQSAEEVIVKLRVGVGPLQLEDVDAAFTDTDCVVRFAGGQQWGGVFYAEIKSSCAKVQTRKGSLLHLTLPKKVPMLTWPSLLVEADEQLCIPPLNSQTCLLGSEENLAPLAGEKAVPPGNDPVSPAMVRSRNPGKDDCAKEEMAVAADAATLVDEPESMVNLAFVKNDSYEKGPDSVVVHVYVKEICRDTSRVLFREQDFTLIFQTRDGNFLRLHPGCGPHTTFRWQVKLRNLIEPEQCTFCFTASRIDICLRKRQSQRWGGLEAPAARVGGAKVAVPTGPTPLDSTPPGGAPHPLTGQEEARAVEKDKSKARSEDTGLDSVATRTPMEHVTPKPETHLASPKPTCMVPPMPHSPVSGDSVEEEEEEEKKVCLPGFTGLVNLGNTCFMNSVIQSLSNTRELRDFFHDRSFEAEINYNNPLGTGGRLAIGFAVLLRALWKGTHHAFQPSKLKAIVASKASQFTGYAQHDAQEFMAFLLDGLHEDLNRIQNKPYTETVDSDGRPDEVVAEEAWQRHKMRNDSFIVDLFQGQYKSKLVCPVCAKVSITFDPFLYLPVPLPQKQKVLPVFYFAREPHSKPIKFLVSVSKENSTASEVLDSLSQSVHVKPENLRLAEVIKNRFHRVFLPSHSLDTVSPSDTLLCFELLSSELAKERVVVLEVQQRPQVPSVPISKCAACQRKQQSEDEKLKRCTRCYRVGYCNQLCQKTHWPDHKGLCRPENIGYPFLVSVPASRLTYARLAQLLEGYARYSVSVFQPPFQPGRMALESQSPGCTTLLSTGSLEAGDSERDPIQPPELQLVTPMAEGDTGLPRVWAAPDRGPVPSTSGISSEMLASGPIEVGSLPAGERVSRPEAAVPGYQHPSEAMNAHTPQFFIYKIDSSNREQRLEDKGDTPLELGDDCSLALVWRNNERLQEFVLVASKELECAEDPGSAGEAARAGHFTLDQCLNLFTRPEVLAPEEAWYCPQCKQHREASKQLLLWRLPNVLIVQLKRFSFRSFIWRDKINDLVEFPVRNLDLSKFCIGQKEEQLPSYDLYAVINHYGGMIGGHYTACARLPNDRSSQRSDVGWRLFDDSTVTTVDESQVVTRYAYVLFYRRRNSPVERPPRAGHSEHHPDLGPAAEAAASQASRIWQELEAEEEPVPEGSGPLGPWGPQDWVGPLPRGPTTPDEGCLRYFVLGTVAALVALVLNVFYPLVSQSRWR
Summary of the method: (§1)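 Labelling with Biotin-Ahx-Ub-VS (0.5 µM final, 1 h) followed a 3 h triplicate treatment of HEK293T lysate (495 µg per sample, Tris/CHAPS/IGEPAL buffer with protease inhibitors) with fragment at 200 µM or vehicle. Labelled DUBs were NeutrAvidin-enriched, digested with LysC and trypsin, and run by diaPASEF LC-MS/MS. The values, average log2 fragment/vehicle ratios by unpaired t-test, come from global-median-normalised Spectronaut label-free quantities. Proteins with ≥2 unique peptides were used.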

[2] = target: T2, USP22 (UniProt Q9UPT9)
T2 sequence (whole entry): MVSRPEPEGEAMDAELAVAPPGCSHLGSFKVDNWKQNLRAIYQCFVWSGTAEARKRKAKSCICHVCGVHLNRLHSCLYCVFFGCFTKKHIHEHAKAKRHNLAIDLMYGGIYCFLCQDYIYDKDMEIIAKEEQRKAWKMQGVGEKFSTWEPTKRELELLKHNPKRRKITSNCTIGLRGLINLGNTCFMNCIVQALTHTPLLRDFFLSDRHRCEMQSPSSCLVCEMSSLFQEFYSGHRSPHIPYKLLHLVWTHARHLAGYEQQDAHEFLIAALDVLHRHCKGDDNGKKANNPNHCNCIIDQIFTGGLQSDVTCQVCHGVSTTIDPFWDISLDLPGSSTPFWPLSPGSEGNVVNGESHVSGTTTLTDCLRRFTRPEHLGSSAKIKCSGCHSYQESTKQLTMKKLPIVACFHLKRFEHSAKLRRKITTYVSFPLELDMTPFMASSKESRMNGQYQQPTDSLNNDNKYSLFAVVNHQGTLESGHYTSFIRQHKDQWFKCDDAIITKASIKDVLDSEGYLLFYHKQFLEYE
Summary of the method: as §1

[3] = target: USP24 (UniProt Q9UPU5)
Sequence of USP24 (Q9UPU5 whole entry): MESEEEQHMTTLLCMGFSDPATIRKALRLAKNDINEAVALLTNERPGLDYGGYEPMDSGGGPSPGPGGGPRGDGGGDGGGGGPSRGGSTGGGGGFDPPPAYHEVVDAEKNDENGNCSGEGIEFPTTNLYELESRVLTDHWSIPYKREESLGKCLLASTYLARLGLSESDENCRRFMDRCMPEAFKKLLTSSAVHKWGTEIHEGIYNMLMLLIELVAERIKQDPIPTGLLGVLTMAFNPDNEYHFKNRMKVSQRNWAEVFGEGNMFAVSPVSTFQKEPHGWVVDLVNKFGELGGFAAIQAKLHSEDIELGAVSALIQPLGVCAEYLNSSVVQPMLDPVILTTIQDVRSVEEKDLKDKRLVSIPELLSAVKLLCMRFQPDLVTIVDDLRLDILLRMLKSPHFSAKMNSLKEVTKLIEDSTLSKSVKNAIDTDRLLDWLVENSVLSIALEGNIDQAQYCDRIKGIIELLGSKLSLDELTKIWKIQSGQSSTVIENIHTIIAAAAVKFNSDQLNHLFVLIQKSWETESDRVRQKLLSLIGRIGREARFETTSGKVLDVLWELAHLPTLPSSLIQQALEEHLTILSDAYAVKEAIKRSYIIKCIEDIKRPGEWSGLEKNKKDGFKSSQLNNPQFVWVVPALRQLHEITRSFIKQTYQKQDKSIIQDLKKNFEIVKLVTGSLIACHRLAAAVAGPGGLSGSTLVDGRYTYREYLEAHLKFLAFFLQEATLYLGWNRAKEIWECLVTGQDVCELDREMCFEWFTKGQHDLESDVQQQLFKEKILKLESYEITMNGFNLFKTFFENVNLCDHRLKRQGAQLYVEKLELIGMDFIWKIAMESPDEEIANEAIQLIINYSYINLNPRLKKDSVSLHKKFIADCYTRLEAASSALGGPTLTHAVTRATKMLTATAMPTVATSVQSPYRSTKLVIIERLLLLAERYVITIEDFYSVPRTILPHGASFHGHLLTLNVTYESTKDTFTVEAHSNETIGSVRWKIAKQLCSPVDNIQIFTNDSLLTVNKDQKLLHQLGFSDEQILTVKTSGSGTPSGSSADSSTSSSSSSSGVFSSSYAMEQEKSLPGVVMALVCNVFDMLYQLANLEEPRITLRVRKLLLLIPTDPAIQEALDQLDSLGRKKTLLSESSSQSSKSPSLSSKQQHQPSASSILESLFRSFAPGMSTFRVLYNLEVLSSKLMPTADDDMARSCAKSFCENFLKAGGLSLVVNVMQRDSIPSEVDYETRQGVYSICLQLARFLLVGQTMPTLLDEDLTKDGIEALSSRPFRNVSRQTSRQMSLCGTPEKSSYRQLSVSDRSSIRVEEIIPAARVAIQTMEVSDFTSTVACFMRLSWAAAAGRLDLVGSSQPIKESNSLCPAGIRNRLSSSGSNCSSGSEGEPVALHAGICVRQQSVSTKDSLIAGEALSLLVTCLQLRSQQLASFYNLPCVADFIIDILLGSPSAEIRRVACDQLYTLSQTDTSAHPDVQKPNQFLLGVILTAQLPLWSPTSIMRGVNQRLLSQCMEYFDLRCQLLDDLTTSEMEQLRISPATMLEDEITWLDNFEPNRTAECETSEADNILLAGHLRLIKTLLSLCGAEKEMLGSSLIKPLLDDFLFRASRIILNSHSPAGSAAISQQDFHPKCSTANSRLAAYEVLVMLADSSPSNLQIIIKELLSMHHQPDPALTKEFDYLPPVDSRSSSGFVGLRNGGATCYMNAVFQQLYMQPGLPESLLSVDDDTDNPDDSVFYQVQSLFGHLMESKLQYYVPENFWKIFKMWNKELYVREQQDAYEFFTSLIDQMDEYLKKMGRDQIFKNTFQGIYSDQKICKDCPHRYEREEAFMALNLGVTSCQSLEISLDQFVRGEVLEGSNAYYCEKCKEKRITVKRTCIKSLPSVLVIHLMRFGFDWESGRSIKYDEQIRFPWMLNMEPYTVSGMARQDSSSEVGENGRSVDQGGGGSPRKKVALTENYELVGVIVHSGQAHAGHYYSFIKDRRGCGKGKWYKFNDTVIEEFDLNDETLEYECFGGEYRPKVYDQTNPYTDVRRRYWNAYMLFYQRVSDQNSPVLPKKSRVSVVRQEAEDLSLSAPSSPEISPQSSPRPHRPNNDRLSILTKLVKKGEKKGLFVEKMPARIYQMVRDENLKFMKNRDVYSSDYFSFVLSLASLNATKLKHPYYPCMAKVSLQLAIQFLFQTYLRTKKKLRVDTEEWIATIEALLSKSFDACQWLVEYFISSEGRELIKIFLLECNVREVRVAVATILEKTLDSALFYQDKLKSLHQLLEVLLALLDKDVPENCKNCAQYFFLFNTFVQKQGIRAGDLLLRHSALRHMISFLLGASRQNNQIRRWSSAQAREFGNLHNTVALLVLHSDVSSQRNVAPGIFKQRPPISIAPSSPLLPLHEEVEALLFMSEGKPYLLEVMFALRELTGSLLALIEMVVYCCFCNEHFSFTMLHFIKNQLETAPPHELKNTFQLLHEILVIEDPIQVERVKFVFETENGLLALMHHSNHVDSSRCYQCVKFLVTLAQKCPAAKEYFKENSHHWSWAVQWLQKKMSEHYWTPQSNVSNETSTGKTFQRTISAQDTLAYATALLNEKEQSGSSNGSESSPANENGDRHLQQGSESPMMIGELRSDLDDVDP
Summary of the method: as §1

[4] = target: T3, USP25 (UniProt Q9UHP3)
T3 sequence (whole entry): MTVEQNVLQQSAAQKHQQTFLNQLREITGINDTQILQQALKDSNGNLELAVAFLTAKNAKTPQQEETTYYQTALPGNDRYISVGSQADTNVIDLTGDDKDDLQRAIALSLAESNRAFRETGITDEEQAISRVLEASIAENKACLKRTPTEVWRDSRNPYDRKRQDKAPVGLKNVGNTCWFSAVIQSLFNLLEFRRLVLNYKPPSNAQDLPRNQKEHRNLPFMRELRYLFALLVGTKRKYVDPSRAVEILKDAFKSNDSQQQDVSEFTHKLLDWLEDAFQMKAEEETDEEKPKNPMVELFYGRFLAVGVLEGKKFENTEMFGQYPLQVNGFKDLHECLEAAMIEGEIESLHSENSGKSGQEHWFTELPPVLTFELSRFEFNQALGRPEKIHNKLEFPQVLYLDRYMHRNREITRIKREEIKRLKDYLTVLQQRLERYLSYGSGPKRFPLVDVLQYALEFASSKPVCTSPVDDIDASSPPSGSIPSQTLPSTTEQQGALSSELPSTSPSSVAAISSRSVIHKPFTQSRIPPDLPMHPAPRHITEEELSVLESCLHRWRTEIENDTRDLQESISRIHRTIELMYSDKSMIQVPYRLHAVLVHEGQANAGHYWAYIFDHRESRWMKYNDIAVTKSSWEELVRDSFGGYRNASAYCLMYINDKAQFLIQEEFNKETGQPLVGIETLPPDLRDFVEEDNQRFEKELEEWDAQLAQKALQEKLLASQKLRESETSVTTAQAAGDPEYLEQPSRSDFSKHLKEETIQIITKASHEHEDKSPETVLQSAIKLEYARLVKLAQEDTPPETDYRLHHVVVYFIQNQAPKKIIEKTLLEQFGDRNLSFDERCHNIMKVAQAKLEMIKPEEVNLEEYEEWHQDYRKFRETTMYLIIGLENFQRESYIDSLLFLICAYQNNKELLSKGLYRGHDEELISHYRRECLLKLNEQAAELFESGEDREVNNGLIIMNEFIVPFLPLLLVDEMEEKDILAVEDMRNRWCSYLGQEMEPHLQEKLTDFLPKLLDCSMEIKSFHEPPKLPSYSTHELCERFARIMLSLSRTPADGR
Summary of the method: as §1

[5] = target: T4, USP28 (UniProt Q96RU2)
T4 sequence (whole entry): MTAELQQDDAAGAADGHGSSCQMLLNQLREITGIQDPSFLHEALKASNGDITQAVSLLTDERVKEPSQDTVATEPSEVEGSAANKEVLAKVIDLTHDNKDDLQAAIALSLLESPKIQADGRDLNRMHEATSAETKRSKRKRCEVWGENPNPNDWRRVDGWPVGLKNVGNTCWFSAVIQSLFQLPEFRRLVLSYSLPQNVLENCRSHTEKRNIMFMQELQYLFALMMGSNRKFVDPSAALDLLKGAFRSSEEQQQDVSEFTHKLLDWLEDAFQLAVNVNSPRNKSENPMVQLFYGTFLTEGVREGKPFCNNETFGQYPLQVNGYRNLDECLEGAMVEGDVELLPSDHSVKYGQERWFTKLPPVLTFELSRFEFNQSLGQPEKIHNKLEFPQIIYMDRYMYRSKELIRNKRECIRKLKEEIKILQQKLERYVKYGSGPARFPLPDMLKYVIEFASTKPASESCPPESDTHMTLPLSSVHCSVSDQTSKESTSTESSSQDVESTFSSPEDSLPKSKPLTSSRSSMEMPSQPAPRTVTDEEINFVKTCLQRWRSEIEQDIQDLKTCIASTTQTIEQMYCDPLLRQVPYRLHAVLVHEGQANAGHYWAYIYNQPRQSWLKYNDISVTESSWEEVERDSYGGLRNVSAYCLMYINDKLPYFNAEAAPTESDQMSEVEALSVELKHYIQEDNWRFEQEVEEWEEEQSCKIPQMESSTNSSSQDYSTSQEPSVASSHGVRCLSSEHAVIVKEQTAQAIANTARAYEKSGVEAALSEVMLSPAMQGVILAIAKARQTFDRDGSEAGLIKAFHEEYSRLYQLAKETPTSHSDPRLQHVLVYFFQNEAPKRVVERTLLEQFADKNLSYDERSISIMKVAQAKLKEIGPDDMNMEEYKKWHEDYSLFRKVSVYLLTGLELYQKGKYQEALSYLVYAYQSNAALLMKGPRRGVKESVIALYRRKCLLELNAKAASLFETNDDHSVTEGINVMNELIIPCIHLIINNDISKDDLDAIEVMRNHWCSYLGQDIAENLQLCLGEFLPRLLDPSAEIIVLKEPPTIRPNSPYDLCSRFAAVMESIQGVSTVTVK
Summary of the method: as §1

Measured: log2 ratio of Biotin-Ahx-Ub-VS probe labelling

CC1(NC(=O)CCl)CCS(=O)(=O)C1 (stereo not given)
inactive: [1] -0.59 | [2] -0.238 | [3] -0.659 | [4] -0.695 | [5] -0.835
